Reference: PubChem BioAssay (Tox21)
Records with an inconclusive call do not appear. Calls of active or inactive are those of the source. Unless noted, calls come from the whole dose curve; as a rule, active = well fitted curve in the direction sought with a large enough effect in the repeat runs; inconclusive = weak or mixed curves; inactive = no such curve, though single readings can be large; an effect the other way counts as inactive or inconclusive.

Legend:
[1] = qHTS assay to identify small molecule antagonists of the sonic hedgehog signaling (Shh) pathway (AID 1259369; calls by dose curve; note: nearly all actives have a fitted effect of over 45% in size)
Method in brief: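 Conditioned medium drives Shh signalling in 3T3Gli1-Luc cells; compounds in DMSO co-applied, 24hr at 37 C, then luciferase luminescence.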

[2] = target: Estrogen receptor beta (Homo sapiens) (UniProt Q92731); assay: qHTS assay to identify small molecule agonists of the estrogen receptor beta (ER-beta) signaling pathway (AID 1259377; active = well fitted activation curve with a large enough effect in the signal ratio in the repeat runs, not every such curve was filed as active; the % refers to the signal ratio)
Estrogen receptor beta (Homo sapiens), sequence (Q92731 whole entry, looked up): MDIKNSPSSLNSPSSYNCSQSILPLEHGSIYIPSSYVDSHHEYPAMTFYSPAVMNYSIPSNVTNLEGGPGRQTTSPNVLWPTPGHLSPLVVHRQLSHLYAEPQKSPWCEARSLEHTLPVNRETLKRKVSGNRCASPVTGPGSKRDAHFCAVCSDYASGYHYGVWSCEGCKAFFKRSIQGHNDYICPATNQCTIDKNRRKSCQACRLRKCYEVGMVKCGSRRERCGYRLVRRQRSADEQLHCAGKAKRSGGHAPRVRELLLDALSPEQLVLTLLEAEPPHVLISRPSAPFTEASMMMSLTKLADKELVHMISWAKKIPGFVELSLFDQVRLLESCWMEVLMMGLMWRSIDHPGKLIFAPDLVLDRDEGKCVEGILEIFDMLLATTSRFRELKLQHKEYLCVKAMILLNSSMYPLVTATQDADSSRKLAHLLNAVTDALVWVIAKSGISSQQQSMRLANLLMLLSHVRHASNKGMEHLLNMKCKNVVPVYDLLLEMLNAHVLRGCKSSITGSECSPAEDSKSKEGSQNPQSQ
Method in brief: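 Screening used GripTite ER-beta-UAS-bla cells held in 2% charcoal-stripped FBS medium. After overnight (16 hr) compound incubation at 37C, beta-lactamase activity was detected with a FRET substrate by fluorescence.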

[3] = target: Estrogen receptor beta (Homo sapiens) (UniProt Q92731); assay: qHTS assay to identify small molecule antagonists of the estrogen receptor beta (ER-beta) signaling pathway (AID 1259378; active = well fitted inhibition curve with a large enough effect in the signal ratio in the repeat runs, not every such curve was filed as active; the % refers to the signal ratio)
Method in brief: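 Antagonist mode: compounds added to beta-lactamase reporter HEK293T ER-beta-UAS cells stimulated with E2 (1nM final), 16 hr at 37C. LiveBLAzer B/G FRET substrate, 2 hours room temperature, fluorescence read-out.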

[4] = qHTS assay to identify small molecule agonists of the androgen receptor (AR) signaling pathway in the presence of an antagonist - cell viability counter screen (AID 1259379);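 note: MDA-kb2 human breast cancer cells carrying an MMTV luciferase reporter; series mostly up to about 92 µM; nearly all actives have a fitted effect of over 25% in size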
Method in brief: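 A CellTiter-Fluor read-out measured viability of MDA-kb2 reporter cells (MMTV promoter with AR and GR response elements). Treatment: nilutamide 3.0uM final with compounds at 15 concentrations, 16 hr, 37C, 0% CO2.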

[5] = qHTS assay to identify small molecule agonists of the estrogen receptor beta (ER-beta) signaling pathway - cell viability counter screen (AID 1259380); note: nearly all actives have a fitted effect of over 30% in size
Method in brief: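 Cells used were ER-beta-UAS-bla HEK293T in medium with 2% charcoal-stripped FBS. They were treated for 16 hr at 37C. Viability came from CellTiter-Glo luminescence.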

[6] = target: Androgen receptor (Homo sapiens) (UniProt P10275); assay: qHTS assay to identify small molecule agonists of the androgen receptor (AR) signaling pathway in the presence of an antagonist (AID 1259381; calls by dose curve; note: nearly all actives have a fitted effect of over 15% in size)
Androgen receptor (Homo sapiens), sequence (P10275 whole entry, looked up): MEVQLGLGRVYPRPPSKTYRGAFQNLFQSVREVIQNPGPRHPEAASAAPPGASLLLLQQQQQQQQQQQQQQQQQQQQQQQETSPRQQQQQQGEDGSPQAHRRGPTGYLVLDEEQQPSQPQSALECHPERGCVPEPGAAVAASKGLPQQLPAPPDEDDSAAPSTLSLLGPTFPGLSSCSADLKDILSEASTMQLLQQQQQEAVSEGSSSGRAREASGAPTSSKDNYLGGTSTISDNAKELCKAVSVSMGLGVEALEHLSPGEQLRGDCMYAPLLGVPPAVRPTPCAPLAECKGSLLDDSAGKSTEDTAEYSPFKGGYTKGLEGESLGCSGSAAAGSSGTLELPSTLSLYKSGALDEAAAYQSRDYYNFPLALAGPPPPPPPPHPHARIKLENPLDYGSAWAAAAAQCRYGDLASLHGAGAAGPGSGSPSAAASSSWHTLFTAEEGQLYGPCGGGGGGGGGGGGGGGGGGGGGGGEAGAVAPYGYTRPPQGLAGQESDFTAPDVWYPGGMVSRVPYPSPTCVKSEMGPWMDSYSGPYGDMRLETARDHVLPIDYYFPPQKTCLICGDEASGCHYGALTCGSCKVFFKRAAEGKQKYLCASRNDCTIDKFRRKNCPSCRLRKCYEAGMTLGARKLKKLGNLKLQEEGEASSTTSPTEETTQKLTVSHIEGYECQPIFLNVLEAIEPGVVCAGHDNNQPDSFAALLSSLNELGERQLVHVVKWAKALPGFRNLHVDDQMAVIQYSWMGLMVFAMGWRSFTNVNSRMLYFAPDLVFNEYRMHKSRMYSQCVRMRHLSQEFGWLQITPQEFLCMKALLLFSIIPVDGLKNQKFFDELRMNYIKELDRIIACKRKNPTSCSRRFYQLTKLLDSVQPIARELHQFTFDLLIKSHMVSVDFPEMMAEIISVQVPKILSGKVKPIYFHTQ
Method in brief: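 Using human MDA-kb2 cells with an MMTV promoter–luciferase construct (AR and GR response elements), agonist activity is scored under 3.0uM nilutamide (final) co-treatment; 16hr incubation, 37C, luminescence readout via ONE-Glo.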

[7] = qHTS assay to identify small molecule antagonists of the estrogen receptor beta (ER-beta) signaling pathway - cell viability counter screen (AID 1259382); note: series mostly up to about 92 µM; nearly all actives have a fitted effect of over 55% in size
Method in brief: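 Agonist-stimulated (1nM E2) ER-beta-UAS-bla HEK293T cells are incubated with library compounds for 16 hr at 37C. Cell viability is then assessed in the reporter-assay wells by adding CellTiter-Glo and reading luminescence after 30 min.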

[8] = target: Estrogen receptor (Homo sapiens) (UniProt P03372); assay: qHTS assay to identify small molecule agonists of the estrogen receptor alpha (ER-alpha) signaling pathway in the presence of an antagonist (AID 1259383; calls by dose curve; note: top concentration of the series differs between compounds; nearly all actives have a fitted effect of over 15% in size)
Estrogen receptor (Homo sapiens), sequence (P03372 whole entry, looked up): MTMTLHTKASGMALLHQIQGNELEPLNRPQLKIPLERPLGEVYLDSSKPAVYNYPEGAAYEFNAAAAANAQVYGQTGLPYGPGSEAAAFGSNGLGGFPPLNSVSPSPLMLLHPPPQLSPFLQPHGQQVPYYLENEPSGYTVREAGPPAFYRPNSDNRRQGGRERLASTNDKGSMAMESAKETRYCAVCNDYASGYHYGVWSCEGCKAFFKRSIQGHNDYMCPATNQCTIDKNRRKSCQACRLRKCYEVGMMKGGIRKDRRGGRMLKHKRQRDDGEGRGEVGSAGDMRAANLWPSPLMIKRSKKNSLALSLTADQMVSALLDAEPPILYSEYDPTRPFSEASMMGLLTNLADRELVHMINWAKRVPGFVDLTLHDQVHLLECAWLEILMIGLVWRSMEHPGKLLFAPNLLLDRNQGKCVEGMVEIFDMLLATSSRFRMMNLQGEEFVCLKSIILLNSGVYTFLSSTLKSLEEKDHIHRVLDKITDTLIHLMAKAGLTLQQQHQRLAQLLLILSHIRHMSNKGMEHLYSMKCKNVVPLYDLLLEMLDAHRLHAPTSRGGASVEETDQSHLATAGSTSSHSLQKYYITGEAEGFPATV
Method in brief: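 Using VM7Luc4E2 cells seeded 24hr before treatment, antagonist ICI-182,780 (10.0nM final) was added, followed by compounds at 15 concentrations. Plates incubated 22hr; ONE-Glo luminescence quantified reporter activity.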

[9] = qHTS assay to identify small molecule agonists or antagonists of the thyroid stimulating hormone receptor (TSHR) signaling pathway - wild type cell line counter screen (AID 1259384; calls by dose curve)
Method in brief: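 Counter screen in untransfected Hek293: compounds (15-point titration, triplicate) plus phosphodiesterase inhibitor Ro20-1724 added after 18 h plating; 30 min RT. Intracellular cAMP via competitive d2/cryptate immunoassay, 1 h incubation.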

[10] = target: Thyrotropin receptor (Homo sapiens) (UniProt P16473); assay: qHTS assay to identify small molecule antagonists of the thyroid stimulating hormone receptor (TSHR) signaling pathway (AID 1259385; calls by dose curve; note: nearly all actives have a fitted effect of over 20% in size)
Thyrotropin receptor (Homo sapiens), sequence (P16473 whole entry, looked up): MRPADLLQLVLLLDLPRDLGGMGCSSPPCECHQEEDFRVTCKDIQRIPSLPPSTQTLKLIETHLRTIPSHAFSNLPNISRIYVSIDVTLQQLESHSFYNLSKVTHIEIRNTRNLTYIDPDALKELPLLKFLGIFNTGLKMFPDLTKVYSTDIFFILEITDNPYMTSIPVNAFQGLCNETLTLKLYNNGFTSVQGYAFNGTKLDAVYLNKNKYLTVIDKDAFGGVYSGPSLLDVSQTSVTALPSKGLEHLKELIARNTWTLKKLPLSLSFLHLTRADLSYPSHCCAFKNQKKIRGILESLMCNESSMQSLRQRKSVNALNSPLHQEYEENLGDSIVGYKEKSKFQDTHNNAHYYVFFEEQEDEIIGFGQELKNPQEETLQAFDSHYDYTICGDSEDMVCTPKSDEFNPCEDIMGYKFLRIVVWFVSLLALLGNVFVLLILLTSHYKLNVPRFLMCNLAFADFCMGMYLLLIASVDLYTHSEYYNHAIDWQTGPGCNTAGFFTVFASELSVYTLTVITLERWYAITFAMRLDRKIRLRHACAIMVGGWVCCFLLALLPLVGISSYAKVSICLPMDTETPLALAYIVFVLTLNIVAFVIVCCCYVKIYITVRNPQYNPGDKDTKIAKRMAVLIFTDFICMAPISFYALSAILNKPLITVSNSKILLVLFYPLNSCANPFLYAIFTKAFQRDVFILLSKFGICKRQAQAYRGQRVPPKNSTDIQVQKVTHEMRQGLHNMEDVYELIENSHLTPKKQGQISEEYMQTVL
Method in brief: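 Antagonist mode: compound-treated TSHR-expressing HEK293 cells were stimulated with 1.5 ng/mL TSH (final) in presence of Ro20-1724 for 30 min at RT. HTRF cAMP detection after 1 h; each compound tested at 15 concentrations, triplicate.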

Measured: Potency

COC(=O)C(c1ccccc1)C1CCCCN1 (stereo not drawn)
inactive: all assays above

O=NN1CCCCC1
not listed: [8]
inactive: all other assays above

COc1ncc(F)c2nc(S(=O)(=O)Nc3c(F)cccc3F)nn12
not listed: [10]
inactive: all other assays above

C=C(C)CN(CC)c1c([N+](=O)[O-])cc(C(F)(F)F)cc1[N+](=O)[O-]
not listed: [6] | [9] | [10]
inactive: all other assays above

c1ccc(N2CCNCC2)cc1
not listed: [8] | [10]
inactive: all other assays above

O=CNC(N1CCN(C(NC=O)C(Cl)(Cl)Cl)CC1)C(Cl)(Cl)Cl (stereo not drawn)
inactive: all assays above

CN(N=O)C(N)=O
inactive: [1] | [2] | [3] | [4] | [5] | [7]

CN1CCC(O)(c2ccc(F)cc2)C(C(=O)c2ccc(F)cc2)C1 (stereo not drawn)
inactive: [1] | [2] | [3] | [4] | [5] | [7]

Nc1ccccc1Cl
inactive: all assays above

NC(=S)C(N)=S
not listed: [6] | [9] | [10]
inactive: all other assays above

CCC(C)n1c(=O)[nH]c(C)c(Br)c1=O (stereo not drawn)
not listed: [6] | [9] | [10]
inactive: all other assays above

CC1CN1P(=O)(N1CC1C)N1CC1C (stereo not drawn)
not listed: [6] | [9] | [10]
inactive: all other assays above

CCCCCCI
not listed: [9] | [10]
inactive: all other assays above

ClC(Br)Br
not listed: [6] | [9] | [10]
inactive: all other assays above

N#Cc1c(Cl)cccc1Cl
not listed: [6] | [9] | [10]
inactive: all other assays above

O=C(O)c1cccc(Cl)c1
not listed: [6] | [9] | [10]
inactive: all other assays above

Cc1cnc[nH]1
not listed: [8] | [10]
inactive: all other assays above

ClC(Cl)C(Cl)Cl
not listed: [6] | [9] | [10]
inactive: all other assays above

c1cc2c(c(N3CCNCC3)c1)OCCO2
not listed: [9]
inactive: all other assays above

CC(Cl)(Cl)[N+](=O)[O-]
not listed: [9]
inactive: all other assays above

CC(C)(C)NCC(O)c1cc(Cl)c(N)c(Cl)c1 (stereo not drawn)
not listed: [8] | [9] | [10]
inactive: all other assays above

ClC(Cl)(Cl)C(Cl)(Cl)Cl
not listed: [6] | [9] | [10]
inactive: all other assays above

Fc1cc(Br)ccc1CBr
inactive: all assays above

CNC(=O)Oc1c(C(C)(C)C)cc(C)cc1C(C)(C)C
not listed: [8]
inactive: all other assays above

N#Cc1ccncc1
not listed: [6] | [9] | [10]
inactive: all other assays above

CNC(=O)Oc1ccccc1C1OCCO1
not listed: [9] | [10]
inactive: all other assays above

CCOC(=O)NC(=S)Nc1ccccc1NC(=S)NC(=O)OCC
inactive: [1] | [2] | [3] | [4] | [5] | [7]

COC(=O)c1c(C(F)F)nc(C(F)(F)F)c(C2=NCCS2)c1CC(C)C
inactive: all assays above

CCOC(=O)N(C)C(=O)CSP(=S)(OCC)OCC
inactive: [1] | [2] | [3] | [4] | [5] | [7]
